This passage reports Potency results from PubChem BioAssay (NCATS).

Records with an inconclusive call do not appear. Activity calls are given as the source filed them. Calls come from the whole dose curve; as a rule, active = well fitted cell-killing curve with a large enough effect; inconclusive = small, poorly fitted or top-dose-only effect, or effect the other way; inactive = no such curve, though single readings can be large or run the other way. Residues, ends and D or L forms follow the SMILES beside them. *: point of attachment. Cbz = O=C(OCc1ccccc1)*

Assay [1] can be described thus: Quantitative High-Throughput drug screen in 47 multiple myeloma cell lines against the NCATS MIPE library collection: U266_ATCC cell viability assay (AID 1919864). Note: nearly all actives have a fitted effect of over 35% in size. Conditions: U266 myeloma viability, CellTiter-Glo ATP luminescence, 48 h; series mostly up to 45.8 µM. The gist of the method:
(§1)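 Myeloma cells (500/well) treated with MIPE 4.0 compounds for 48 h at 37 °C, 5% CO2. Viability read as ATP via CellTiter-Glo luminescence after 5 min at RT; DMSO-only wells = 100%, media-only = 0% viability.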

Assay [2] is described as follows: Quantitative High-Throughput drug screen in 47 multiple myeloma cell lines against the NCATS MIPE library collection: XG6_PLB cell viability assay (AID 1919865). Note: nearly all actives have a fitted effect of over 40% in size. Conditions: XG6 myeloma viability, CellTiter-Glo ATP luminescence, 48 h; series mostly up to 45.8 µM. The gist of the method: as §1
(In general: In ATP-based viability assays light output follows the ATP content of the culture.)

Assay [3] can be described thus: Quantitative High-Throughput drug screen in 47 multiple myeloma cell lines against the NCATS MIPE library collection: XG1_PLB cell viability assay (AID 1919866). Note: nearly all actives have a fitted effect of over 35% in size. Conditions: CellTiter-Glo ATP, 48 h; series mostly up to 45.8 µM. The gist of the method: as §1
Assay [4] can be described thus: Quantitative High-Throughput drug screen in 47 multiple myeloma cell lines against the NCATS MIPE library collection: VP6_DJ cell viability assay (AID 1919867). Note: nearly all actives have a fitted effect of over 40% in size. Conditions: ATP luminescence, 48 h; series mostly up to 45.8 µM. An outline of the steps: as §1
Assay [5] is described as follows: Quantitative High-Throughput drug screen in 47 multiple myeloma cell lines against the NCATS MIPE library collection: UTMC2_PLB cell viability assay (AID 1919868). Note: nearly all actives have a fitted effect of over 55% in size. Conditions: CellTiter-Glo ATP luminescence, 48 h; viability (% of DMSO control): at 45.8 µM (top of the series). An outline of the steps: as §1
Assay [6] can be described thus: Quantitative High-Throughput drug screen in 47 multiple myeloma cell lines against the NCATS MIPE library collection: PE2_PLB cell viability assay (AID 1919869). Note: nearly all actives have a fitted effect of over 35% in size. Conditions: PE2_PLB myeloma cells viability, ATP luminescence, 48 h; series mostly up to 45.8 µM. The gist of the method: as §1
Assay [7] is described as follows: Quantitative High-Throughput drug screen in 47 multiple myeloma cell lines against the NCATS MIPE library collection: PCM6_Riken cell viability assay (AID 1919870). Note: nearly all actives have a fitted effect of over 30% in size. Conditions: CellTiter-Glo ATP, 48 h; series mostly up to 45.8 µM. An outline of the steps: as §1
Assay [8] is described as follows: Quantitative High-Throughput drug screen in 47 multiple myeloma cell lines against the NCATS MIPE library collection: RPMI8226_ATCC cell viability assay (AID 1919871). Note: nearly all actives have a fitted effect of over 30% in size. Conditions: RPMI8226 myeloma viability, CellTiter-Glo ATP luminescence, 48 h; series mostly up to 45.8 µM. An outline of the steps: as §1
Assay [9] is described as follows: Quantitative High-Throughput drug screen in 47 multiple myeloma cell lines against the NCATS MIPE library collection: OPM2_DSMZ cell viability assay (AID 1919872). Note: nearly all actives have a fitted effect of over 30% in size. The following applies: OPM2 myeloma viability, CellTiter-Glo ATP luminescence, 48 h; series mostly up to 45.8 µM. The gist of the method:
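Myeloma cell lines, 500 cells per well, exposed to MIPE 4.0 library compounds for 48 h at 37C, 5% CO2. Viability from ATP by CellTiter-Glo luminescence; normalised to DMSO (100%) and media-only (0%) wells.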

Assay [10] is described as follows: Quantitative High-Throughput drug screen in 47 multiple myeloma cell lines against the NCATS MIPE library collection: KMS11_JCRBsus cell viability assay (AID 1919873). Note: nearly all actives have a fitted effect of over 50% in size. The following applies: KMS11 myeloma viability, CellTiter-Glo ATP luminescence, 48 h; series mostly up to 45.8 µM. The gist of the method: as §1
Potency is the fitted concentration of half-maximal effect.

As to `C=CC(=O)N1CCc2ccc(-n3c(=O)ccc4cnc5ccc(-c6cnn(C)c6)cc5c43)cc21`, the Potency was 3320 nM (active) in assay [1]; 2960 nM (active) in assay [2]; 1320 nM (active) in [3]; 2960 nM (active) in [4]; 1050 nM (active) in assay [5]; 1660 nM (active) in assay [6]. The Potency is 1660 nM (active) in [7], 1050 nM (active) in assay [8], 2350 nM (active) in assay [9] and 418 nM (active) in assay [10].
In the case of `C=CC(=O)Nc1cc(NC(=O)c2ccc(C)c(NC(=O)c3ccno3)c2)cc(C(F)(F)F)c1`, the Potency in assay [1] was 20900 nM (active); in assay [2], 16600 nM (active); in assay [3] it was 14800 nM (active); in [4], 16600 nM (active); in assay [5], 20900 nM (active); in [6], 16600 nM (active). Further, the Potency is 16600 nM (active) in assay [7], 23500 nM (active) in assay [8] and 11800 nM (active) in [10].
For the compound `C=CCNC1=C2C[C@@H](C)C[C@H](OC)[C@@H](O)[C@@H](C)C=C(C)[C@H](OC(N)=O)[C@@H](OC)C=CC=C(C)C(=O)NC(=CC1=O)C2=O`, the Potency in [1] is 833 nM (active); in assay [2], 2640 nM (active); in assay [3], 662 nM (active); in [4] it was 264 nM (active); in assay [5] it was 1320 nM (active); in assay [6], 4180 nM (active). Further, the Potency in assay [7] is 1480 nM (active); in assay [8], 1050 nM (active); in [9], 2350 nM (active); in [10], 59 nM (active).
As to `CCN(CC)Cc1ccc2cc(COC(=O)Nc3ccc(C(=O)NO)cc3)ccc2c1`, the Potency in [1] was 662 nM (active); in assay [2], 1660 nM (active); in assay [3], 833 nM (active); in assay [4] it was 132 nM (active); in [5] it was 148 nM (active); in assay [6], 935 nM (active). For the same compound, the Potency was 833 nM (active) in [7], 1050 nM (active) in assay [8] and 526 nM (active) in assay [10].
Turning to `COc1cc(C=CC(=O)CC(=O)C=Cc2ccc(O)c(OC)c2)ccc1O`, the Potency was 34000 nM (active) in [1]; 10800 nM (active) in [2]; 6790 nM (active) in assay [3]; 9590 nM (active) in [4]; 21500 nM (active) in assay [5]; 4810 nM (active) in [6]. Besides, the Potency in assay [7] was 9590 nM (active); in assay [8] it was 30300 nM (active); in assay [9], 21500 nM (active); in assay [10], 8550 nM (active).
As for `CC(C(C)N1CC(=O)NC(=O)C1)N1CC(=O)NC(=O)C1` (configuration not stated), the Potency result in assay [1], in [2], in [3], in [4], in [6] and in assay [7] was “inactive” each time. Moreover, the Potency entry in [8], in [9] and in assay [10] was “inactive” in each case. The Potency in assay [5] was 526 nM (active).
Turning to `Cc1cnc(Nc2ccc(CN3CCOCC3)cc2)nc1Nc1cccc(S(=O)(=O)NC(C)(C)C)c1`, the Potency in [1] is 7430 nM (active); in assay [2], 1180 nM (active); in assay [3], 935 nM (active); in [4], 1320 nM (active); in assay [5] it was 743 nM (active); in assay [6], 1660 nM (active). The Potency in assay [7] was 5260 nM (active); in assay [8], 4180 nM (active); in assay [9] it was 4690 nM (active); in assay [10], 1180 nM (active).
Turning to `CC(C)C[C@@H](C=O)NC(=O)[C@H](CC(C)C)NC(=O)[C@H](CC(C)C)NC(=O)OCc1ccccc1` (Cbz-Leu-Leu-Leu-aldehyde), the Potency in assay [1] is 166 nM (active); in assay [2], 105 nM (active); in assay [3], 148 nM (active); in assay [4], 132 nM (active); in assay [5], 1180 nM (active); in assay [6], 209 nM (active). Further, the Potency in assay [7] is 332 nM (active); in assay [8] it was 833 nM (active); in assay [9], 662 nM (active); in assay [10], 264 nM (active).
For the compound `C=C1C(=O)O[C@H]2[C@@H]1CCC(C)=CCC[C@@]1(C)O[C@@H]21`, the Potency in assay [1] was 6620 nM (active); in assay [2] it was 5900 nM (active); in [3], 2640 nM (active); in [4], 4180 nM (active); in assay [5] it was 4690 nM (active); in [6], 3320 nM (active). The Potency is 3320 nM (active) in assay [7], 5260 nM (active) in assay [8], 5900 nM (active) in assay [9] and 3320 nM (active) in [10].
Consider `CCS(=O)(=O)Nc1ccc2[nH]c(O)c(C(=Nc3ccc(CN4CCCCC4)cc3)c3ccccc3)c2c1`, for which the Potency is 5900 nM (active) in [1]; 3320 nM (active) in assay [2]; 1320 nM (active) in [3]; 590 nM (active) in assay [4]; 93.5 nM (active) in assay [5]; 469 nM (active) in assay [6]. Besides, the Potency in assay [7] is 3720 nM (active); in assay [8] it was 332 nM (active); in [10], 166 nM (active).
Regarding `COc1ccc2c(c1OC)C(=O)OC2[C@H]1c2c(cc3c(c2OC)OCO3)CCN1C` (some centres not stated), the Potency in assay [1] was 1660 nM (active); in [2], 46.9 nM (active); in [3] it was 41.8 nM (active); in assay [4], 74.3 nM (active); in [5] it was 132 nM (active); in assay [6], 372 nM (active). Besides, the Potency was 469 nM (active) in assay [7], 3720 nM (active) in assay [8], 66.2 nM (active) in assay [9] and 26.4 nM (active) in assay [10].
With `COc1ccc(S(=O)(=O)Nc2cc(-c3c(O)ccc4ccccc34)c(O)c3ccccc23)cc1`, the Potency in assay [1] is 2350 nM (active); in assay [2], 5900 nM (active); in [3], 5260 nM (active); in assay [4], 9350 nM (active); in [5], 16600 nM (active); in assay [6] it was 1480 nM (active). Also, the Potency in assay [7] was 5260 nM (active); in assay [8], 23500 nM (active); in [9] it was 11800 nM (active); in [10], 3320 nM (active).
